Source: PubChem (The Scripps Research Institute Molecular Screening Center)
This excerpt belongs to a sample that is enriched for hits.
TTR transcr act = TTR transcription activation, primary screen | SH-SY5Y TTR promoter Gaussia luciferase, luminescence; 100% = recombinant luciferase protein wells | activation, % at 16.7 µM | hit rate 1.3% among 92,000;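 active = activation above the mean of all tested compounds plus 3 SD, cut at about 9.5% in these data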;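 also: cells exposed to compounds for one day before reading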
TTR inh HuH7 = HuH7 TTR transcription inhibition, counter-screen. inhibition, % at 16.7 µM. hit rate 4% among 1,100. HuH7 TTR promoter-Gaussia luciferase reporter, luminescence. shares compounds with TTR transcr act. AID 1117279;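 active = average inhibition above the solvent-only control wells' mean plus 3 SD, cut at about 15% in these data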;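 also: inhibitors lower well luminescence so higher value means more inhibition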
TTR act confirm = confirmation of human transthyretin transcription activators. shares compounds with TTR transcr act. SHSY5Y TTR promoter Gaussia luciferase, luminescence; 100% = purified Lucia enzyme wells, no cells. activation, % at 16.7 µM. 1,100 tested, under 10 active. AID 1117280;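 active = mean activation above a set limit taken from the earlier primary screen, cut at about 11% in these data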
Of the large screens only hits and unclear results are named; the others gave an inactive call (follow-up assays come after a bar, where shown).

COc1ccc(C2C(C#N)=C(N)OC3=C2C(=O)CC(C)(C)C3)cc1 (configuration not stated)	none
O=c1c2cc3cc(Cl)ccc3nc2ncn1CCc1ccc(O)cc1	none
CC1CC1C(=O)OCC(=O)Nc1cccc([N+](=O)[O-])c1 (configuration not stated)	TTR transcr act 12.2 | TTR inh HuH7 inactive | TTR act confirm inactive
S=C(Nc1ccc2c(c1)OCO2)N1CCN(Cc2ccco2)CC1	none
Cc1c(C2(O)CCCCC2)[nH]c2ncccc12	TTR transcr act 11 | TTR inh HuH7 inactive | TTR act confirm inactive
COc1ccc(CN[C@@H]2CC[C@@]34CCCN3C(=O)CCC[C@H]4C2)cc1OC	none
CC(NC(=O)c1ccco1)C(=O)OCc1cccc(C(F)(F)F)c1 (configuration not stated)	TTR transcr act 11 | TTR inh HuH7 inactive | TTR act confirm inactive
C[C@H]1[C@@H](OC(=O)Oc2ccc([N+](=O)[O-])cc2)CC[C@@]23CCCN2C(=O)CCC[C@@H]13	none
CCCCNS(=O)(=O)/C=C/c1ccccc1CCNC(=O)OC(C)(C)C	none
Nc1nc(Nc2cccc(F)c2)nc(N2CCOCC2)c1[N+](=O)[O-]	TTR transcr act 12 | TTR inh HuH7 inactive | TTR act confirm inactive
COc1ccc(NC(=O)OCCN2CCCC23CCC(c2ccccc2)CC3)cc1 (configuration not stated)	none
Cc1ccsc1C(=O)N1CCCC1(C)C(=O)NCC(C)C (configuration not stated)	none
Cc1ccc(CNC(=O)CCSCc2cccc(F)c2)cc1	none
C=Cn1cc(CNC[C@H]2O[C@@H](n3cc(C)c(=O)[nH]c3=O)C[C@@H]2O)c(C)n1	TTR transcr act 11.4 | TTR inh HuH7 inactive | TTR act confirm inactive
COc1ccc(CN2CN3CCc4ccccc4C3CS2(=O)=O)cc1 (configuration not stated)	none
O=C(COc1ccc(-n2cnnn2)cc1)Nc1ccc(F)cc1	none
CCOC(=O)/C=C/C(=O)Nc1ccc(S(=O)(=O)Nc2cc(OC)nc(OC)n2)cc1	none
O=C(CSc1cccc[n+]1[O-])c1cc(Cl)ccc1Cl	TTR transcr act 9.9 | TTR inh HuH7 inactive | TTR act confirm inactive
CCC(C)Sc1ccc([C@H]2N[C@@](C)(C(=O)OC)[C@H]3C(=O)N(C)C(=O)[C@@H]23)cc1OC (some centres not stated)	none
CN1CCN(c2ccc([N+](=O)[O-])cc2C(=O)c2ccccc2)CC1	none
O=C(COC(=O)C1=COCCO1)Nc1cccc(S(=O)(=O)N2CCOCC2)c1	TTR transcr act 14 | TTR inh HuH7 inactive | TTR act confirm inactive
Cc1ccccc1-c1cc2c(c3c1ccn3C)C1CCC2C1 (configuration not stated)	TTR transcr act 10 | TTR inh HuH7 inactive | TTR act confirm inactive
Cc1c(Cl)cccc1S(=O)(=O)Nc1ccnn1C	none
c1ccc(SCc2nc3ccccc3[nH]2)nc1	TTR transcr act 14.0 | TTR inh HuH7 inactive | TTR act confirm inactive
O=C(NCc1cccc(Cl)c1)NC(=O)c1csc([N+](=O)[O-])c1	TTR transcr act 11.9 | TTR inh HuH7 inactive | TTR act confirm inactive
COC(=O)c1ccccc1SC1CC(=O)N(c2ccccc2)C1=O (configuration not stated)	TTR transcr act 21 | TTR inh HuH7 inactive | TTR act confirm inactive
O=C(/C=C/c1ccco1)N(c1ccccn1)c1ccccn1	none
Cc1ccc(C)c(S(=O)(=O)N2CCN(C(=O)Cc3sc(C)nc3-c3ccc(F)cc3)CC2)c1	none
COc1ccc(-c2cc3ccccc3n2CC(O)Cn2nc(C)cc2C)cc1 (configuration not stated)	none
Cn1nnnc1SCc1nc2ccccc2[nH]1	none
CN(Cc1ccc(C(F)(F)F)cc1)C(=O)C1CC(=O)N(Cc2ccco2)C1 (configuration not stated)	none
Cc1cc2c(s1)c1cnn(Cc3c(Cl)ccc(C)c3F)c(=O)c1n2C	none
O=C(CSc1ncnc2nc[nH]c12)c1ccc2ccccc2c1	none
COC(=O)[C@]12C[C@H](CC(=O)N3CCCCC3)C(=O)N(Cc3cccc4ccccc34)C1=C[C@H](C(C)C)O[C@@H]2C1CC1	none
CC(=O)Nc1ccc(S(=O)(=O)Nc2ccc3ccccc3n2)cc1	none
C[C@H](c1ccccc1)N1C[C@@H](COCc2ccccc2)Oc2cccc(F)c2S1(=O)=O	none
CCn1c(=O)n2n(c1=O)[C@H]1C[N+](Cc3ccc4c(c3)OCO4)=C(N)NC1=C(C)C2	none
O=C(Nc1ccccc1)c1sc(Cl)nc1-c1ccccc1	none
O=C(NC(=O)N1CCCC1)c1csnn1	none
CC(=O)c1cnc2cc(-c3cccc(Br)c3)nn2c1C	TTR transcr act 9.7 | TTR inh HuH7 inactive | TTR act confirm inactive
COc1ccc2c(C#CCCO)c(-c3ccc(S(C)(=O)=O)cc3)sc2c1	none
CCn1nc(NS(=O)(=O)c2ccc(NC(C)=O)cc2)c2cc3ccccc3nc21	none
c1nc(NCC2CCOC2)c2cc(-c3ccc4c(c3)OCO4)ccc2n1 (configuration not stated)	none
Cc1ccc(N2C(=O)/C(=C/c3ccco3)SC2=S)cc1	none
CCOC(=O)c1ccc(NC(=O)Nc2ccc3c4c(cccc24)C(=O)N3CC)cc1	none
CCS(=O)(=O)N1Cc2ccccc2CC1C(=O)Nc1ncc(C)s1 (configuration not stated)	none
C=CCN1C(C(=O)OCC)CSCCS1(=O)=O (configuration not stated)	none
CCCC[C@H](C(=O)N(C)c1cccc(OC)c1)[C@@H](O)c1ccc(Cl)cc1	none
CC1CC1C(=O)OCC(=O)Nc1ccc(N=Nc2ccccc2)cc1 (configuration not stated)	none
C[C@@H]1CN([C@H](C)CO)C(=O)CCCn2cc(nn2)CO[C@H]1CN(C)S(=O)(=O)c1ccc(C#N)cc1	none
COc1ccc(NC(=O)Nc2ccc3c(c2)C(=O)N([C@@H](C)CO)C[C@@H](C)[C@@H](CN(C)S(=O)(=O)c2cn(C)cn2)O3)cc1	none
O=[N+]([O-])c1ccc(NC(=S)N2CCN(c3ccc(F)cc3)CC2)cc1	none
COC(=O)c1ccc2nc(-c3ccc(F)cc3)c(Cc3ccccc3)n2c1	none
CC(=O)c1ccc(NC(=O)CN2CCC(NC(=O)C3CCCCC3)CC2)cc1	none
COc1ccc(CN2C(=O)c3ccnn3CC2(C)c2nnnn2-c2c(C)cccc2C)cc1 (configuration not stated)	none
COc1ccccc1C(=O)NC(=O)CSc1cccc[n+]1[O-]	none
O=C(NCc1ccccc1)Nc1nnc([C@@H]2C[C@H](O)[C@@H](CO)O2)s1	none
Cc1ccc(C(=O)c2ccccc2C(=O)OCC(=O)Nc2cccc([N+](=O)[O-])c2)cc1	none
COc1ccc(NC(=O)c2ccccc2SC)cc1OC	TTR transcr act 12 | TTR inh HuH7 inactive | TTR act confirm inactive
O=C(Cn1c(=O)c2cccn2c2cccnc21)NCCCN1CCN(c2ccccc2)CC1	none
CC(=NNC(=O)c1ccc(NS(=O)(=O)c2cccs2)cc1)c1ccc(OCC(N)=O)cc1	none
CCOC(=O)C1CCCN(C(=O)CCn2nnnc2CN2CCOCC2)C1 (configuration not stated)	none
O=C(NCCc1ccccc1)C1CCCN(C(=O)Nc2ccc(F)cc2)C1 (configuration not stated)	none
COC(=O)C1=C(C(=O)OC)[C@@]2([C@H](Cc3ccc(C)cc3)Nc3ccccc3)C=C[C@@H]1O2	none
CCCn1nnc(NC(=O)c2ccc(Br)cc2)n1	none
CCOC(=O)c1ccc(NC(=O)CSc2nc(SC)ns2)cc1	none
Cc1noc(NS(=O)(=O)c2ccc(NC(=O)c3ccc(F)cc3)cc2)c1C	none
N#Cc1ccc(Oc2ccc(/C=N/O)cn2)cc1	TTR transcr act 80.8 | TTR inh HuH7 inactive | TTR act confirm inactive
